# Source: PubChem
# Pf Dd2 inh: inhibitors of Plasmodium falciparum Dd2 growth; P. falciparum Dd2 growth, SYBR Green, 72 h; Potency, µM (highest dose often 28.9 µM), inactives show at the highest dose activity, negative = inhibition, most hits filed as inhibitors; actives 4.3% (n = 120,000); AID 1347417; active = well fitted inhibition curve with a large enough effect;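 note: plate controls were DMSO vehicle for no effect and reference drug for full effect; nearly all actives have a fitted effect of over 65% in size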
#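 Infected erythrocytes (Dd2, 0.3% parasitemia, 2.5% hematocrit final) are added to compound in RPMI-1640/Albumax II medium, grown 72 h at 37C in low oxygen, then lysed with saponin/Triton-X containing SYBR Green and read by fluorescence.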
# Active calls of the source: *; i = inactive; [ ] = dose if it differs, or a comment. This is one part of a sample in which hits are shown more often than they occur. Potency is the fitted concentration of half-maximal effect.
SMILES,Pf Dd2 inh
CC(=O)N1Cc2ccccc2NC(=O)C12CCNC2 (stereo not drawn),17.9%[44.1 µM]
CCN(CC)Cc1ccc2c(c1)CN(C(=O)N(CC)CC)CCO2,-15.0%
CCOc1ccc(NC(=O)N2CC(C(=O)N(C)C)C3(CCOCC3)C2)cc1 (stereo not drawn),-17.0%
COc1ccc(C2C=C(c3ccc(C)cc3)Nc3c(C(=O)Nc4ccccc4)cnn32)cc1 (stereo not drawn),8.91µM*
CC(C)c1noc(-c2cn(C3CCN(C(=O)C4(c5ccccc5)CC4)C3)nn2)n1 (stereo not drawn),i
O=C([C@@H]1C[C@H](Oc2ccccc2)CN1C(=O)Cc1c[nH]c2ccccc12)N1CCOCC1,-21.7%
COc1cccc(C(=O)N2C(C(=O)N3CCOCC3)COC23CCN(C(=O)CC(C)(C)C)CC3)c1 (stereo not drawn),-4.9%
CN(Cc1cccnc1)c1nc2c(c(=O)[nH]1)CCN(Cc1ccc(Cl)cc1)CC2,-9.6%[5.79 µM]
Cc1ccccc1Nc1nnc(-c2ccc(C)c(S(=O)(=O)N3CCOCC3)c2)c2ccccc12,30.8%
COc1ccc(NC(=O)Cn2c(N(C)Cc3ccccc3)nc(C)cc2=O)cc1Cl,-4.1%
CCN1c2cc(C(=O)Nc3ccc(OC(F)(F)F)cc3)ccc2C(=O)N2CCCCC21 (stereo not drawn),1.78µM*
COC(=O)c1ccc(NC(=O)c2c(NCc3ccc(C)o3)sc3c2CCCC3)cc1,10µM*
COC(=O)C1=C(C)NC(=O)NC1c1ccc(O)cc1 (stereo not drawn),-7.4%
CN1C[C@H](NCc2nccn2C)CCC[C@@H](C(=O)N(C)Cc2cccnc2)CC1=O,28.0%[44.1 µM]
O=C([C@@H]1C[C@H](Oc2ccccc2)CN1C(=O)NC1CCCCC1)N1CCOCC1,23.8%
CCCNC(=O)N1C[C@@H]2CCCN3CCC[C@@H]([C@H]23)[C@H]1CCCC(=O)NC,9.7%
COc1ccc(OC)c(CNC(=O)c2cc3c(Cl)nc4ccccc4c3s2)c1,50.0%
Cc1cccc(C)c1NC(=O)CN1C(=O)NC2(CCOCC2)C1=O,41.4%
COc1cc(NC(=O)C2CCN(c3cnc4ccccc4n3)CC2)cc(OC)c1OC,-18.6%
CCOc1ccccc1NC(=O)c1c(NCc2ccc(C)o2)sc2c1CCC(C)C2 (stereo not drawn),44.2%
CC(C)CCN(C)Cc1ccc(F)cc1,i
CN(C)C[C@@H]1CN(C2CCOCC2)C[C@H]1NC(=O)c1cnco1,24.5%
Cn1c(=O)c2c(ncn2CC(=O)N2CCC(CCOc3ccc(F)cc3)C2)n(C)c1=O (stereo not drawn),-7.5%
CC(C)CCNC(=O)c1cnc2c(c1)N([S+](=O)([O-])c1cccnc1)CCC2,-14.6%[44.1 µM]
COCC(=O)NC[C@H]1O[C@H](Cc2cc(-c3ccc(F)cc3)on2)CC[C@@H]1O,14.1µM*
SMILES,Pf Dd2 inh
Cn1ncc2c(C(=O)NCc3cccnc3)cc(-c3ccc(Cl)cc3Cl)nc21,i
CCCc1noc(-c2cn(C3CCN(C(=O)c4ccc(OC)nc4OC)CC3)nn2)n1,-6.1%
Cc1cc(Nc2ccc(Cl)cc2C)nc(-n2nc(C)cc2C)n1,3.55µM*
CCOc1ccccc1NC(=O)c1c(NC(=O)c2cccc(C)c2)sc2c1CCCC2,8.91µM*
CCc1nc2c(c(-c3ccc(Cl)cc3)n1)CN(Cc1ccc(OC(F)(F)F)cc1)CC2,8.91µM*
c1cnc2c(-n3nc(C4CCOCC4)nc3C3CC3)cccc2c1,2.1%
O=C(c1ccc2c(c1)N(Cc1ccc(Cl)cc1)C(=O)c1ccccc1S2(=O)=O)N1CCC(Cc2ccccc2)CC1,-5.9%
CCNC(=O)N1C[C@H]2OC(=O)N(Cc3ccc(OC)c(OC)c3)[C@H]2C1,3.2%
N#Cc1cccc(CN2Cc3[nH]cnc3C[C@H]2c2nc(-c3ccccc3)no2)c1,-20.3%[44.1 µM]
Cc1ccc(C(=O)N2CC(C(=O)NC3CCCCC3)C3(CCOCC3)C2)cc1 (stereo not drawn),-18.2%
CCOC(=O)c1cc(-c2ccc(OC)cc2)n(CCC(=O)NCc2ccc(OC)cc2)c1C,3.98µM*
CC(C)(O)C1CCCN(C(=O)c2cc(COc3ccccc3F)[nH]n2)C1 (stereo not drawn),-5.1%
O=c1c2c(CO)c(-c3ccc(F)cc3)nn2ccn1Cc1ccc(Br)cc1,8.91µM*
Cc1ccc(-c2ncc(C(=O)Nc3ccc(F)c(F)c3)c(-c3ccncc3)n2)cc1,-21.7%
CCC(=O)N1CCc2cc(Br)cc(S(=O)(=O)CCC(=O)Nc3ccc(Cl)cc3)c21,5.01µM*
COc1cc(C)c(-c2nc(CN3CCN(C)C(=O)C3)c(C)o2)cc1C,-25.1%
O=C(C1CCCC1)N1CC2(CCNC2)OCc2ccccc21 (stereo not drawn),-10.6%
O=C1CC2(CCN(Cc3cccc(-c4ccccc4)c3)C2)C(=O)N1 (stereo not drawn),-19.1%
O=C(Nc1ccccc1)N1CCC2(CC1)C(=O)NCN2Cc1ccc(Cl)cc1,3.16µM*
CCc1ccc(C2NC(=O)c3[nH]nc(-c4cccc(OC)c4)c32)cc1 (stereo not drawn),-10.3%
CCOC(=O)CCNC(=O)N1CCCC(c2nc(-c3cnccn3)no2)CCNC(=O)CC1 (stereo not drawn),-1.8%
CCOC(=O)c1c(C)n(-c2ccccc2)c2ccc(OC(=O)c3c(F)cccc3F)cc12,-15.8%
O=C1CN(c2ccc(C(=O)N3C[C@@H](C(=O)O)[C@H](C4CC4)C3)cc2)C(=O)N1,-17.8%
O=C1CCCN1CCCN1C(=O)[C@H]2CN(Cc3ccccc3Cl)C[C@H]2C1=O,i
